# About 60 (1%) of roughly 4,300 compounds were called active.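 How the source made its calls: active means inhibition of labelled peptide binding to the formyl peptide receptor of at least 65%; inactive means the rest.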 The list comes from a sample in which actives are over-represented; it also holds similar structures and randomly drawn compounds.
# Target: fMet-Leu-Phe receptor (Homo sapiens) (UniProt P21462)
# Assay: FPR binders displacing fluorescent formyl peptide, primary screen, U937-FPR cells, fMLFK-FITC, flow cytometry (AID 362);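 on inhibition: plate controls were buffer control wells for no effect and unlabeled fMLFF blocking peptide for full effect; higher means less cell fluorescence so more probe displaced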
# Settings: fMLFK-FITC displacement; active compounds read high, concentration not given here
# fMet-Leu-Phe receptor (Homo sapiens), sequence (P21462 whole entry, looked up): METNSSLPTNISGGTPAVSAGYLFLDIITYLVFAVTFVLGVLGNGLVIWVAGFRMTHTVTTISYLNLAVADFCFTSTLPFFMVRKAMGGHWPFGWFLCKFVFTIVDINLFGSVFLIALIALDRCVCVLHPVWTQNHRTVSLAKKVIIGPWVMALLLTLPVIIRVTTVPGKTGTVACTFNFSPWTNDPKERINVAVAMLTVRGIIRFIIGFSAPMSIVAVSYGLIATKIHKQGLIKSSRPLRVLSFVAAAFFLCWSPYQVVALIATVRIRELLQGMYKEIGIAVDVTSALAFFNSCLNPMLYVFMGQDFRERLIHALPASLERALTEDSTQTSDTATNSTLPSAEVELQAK
row,SMILES,inhibition
1,CCOC(=O)c1c(NC(=O)C2C3C=CC(CC3)C2C(=O)O)sc2c1CCCC2 (stereo unspecified),4.5% (inactive)
2,CC1(C)CC(=O)C(C(c2ccc(Br)cc2)C2C(=O)CC(C)(C)CC2=O)C(=O)C1,74.7% (active)
3,CC1CC(C)CN(C(=O)c2cn(C3CCCC3)c(=O)c3c2c2ccccc2n3C)C1 (stereo unspecified),inactive
4,CCSCCOC(=O)C1=C(C)NC2=C(C(=O)C(C(=O)OC)C(C)C2)C1c1cccc(F)c1 (stereo unspecified),5.8% (inactive)
5,CC(c1ccccc1)N1C(=O)/C(=C/c2c(N3CCCCC3)nc3ccccn3c2=O)SC1=S (stereo unspecified),inactive
6,CC(=O)N1CCCc2cc(S(=O)(=O)NC(C(=O)Nc3nc4ccc(C)cc4s3)C(C)C)ccc21 (stereo unspecified),inactive
7,Cc1ccc(C(=O)C2=C(N)OC3=C(C(=O)CC(C)(C)C3)C2c2ccccc2Cl)cc1 (stereo unspecified),inactive
8,CCOc1ccc(C2C(C#N)=C(N)OC3=C2C(=O)CC(C)(C)C3)cc1 (stereo unspecified),15.2% (inactive)
9,CCOc1ccc2c(c1)C(C)=CC(C)(C)N2C(=O)C(C)N1C(=O)c2ccccc2C1=O (stereo unspecified),inactive
10,CC1(C)CC(=O)C2=C(C1)OC(N)=C(C#N)C2c1ccc(Cl)cc1 (stereo unspecified),7.6% (inactive)
11,CCOC(=O)c1cc2c(=O)n3ccccc3nc2n(CC(C)C)c1=NC(=O)c1ccc(C(F)(F)F)cc1,inactive
12,CCOC(=O)C1=C(C)NC2=C(C(=O)C(C(=O)OC)C(C)C2)C1c1ccccc1OC(C)C (stereo unspecified),10.1% (inactive)
13,CCOC(=O)c1c(NC(=O)C2CCCCC2C(=O)O)sc(C)c1-c1ccc(C(C)(C)C)cc1 (stereo unspecified),29.4% (inactive)
14,Cc1ccc(C2C3=C(CC(C)(C)CC3=O)Nc3[nH]n(-c4ccccc4)c(=O)c32)cc1 (stereo unspecified),65.6% (active)
15,CCc1cc2c(=O)c(Oc3ccccc3)c(C(F)(F)F)oc2cc1OC,inactive
16,CCCOc1ccc(C(=O)CCNC(C(=O)O)C(C)C)cc1 (stereo unspecified),inactive
17,COc1ccc(C(C2C(=O)CC(C)(C)CC2=O)C2C(=O)CC(C)(C)CC2=O)cc1OC,24.6% (inactive)
18,O=C(O)CSc1nc(-c2ccccc2)nc2c1CCCC2,inactive
19,CC(C)(C)c1cc(NS(=O)(=O)c2ccccc2[N+](=O)[O-])cc(C(C)(C)C)c1O,9.2% (inactive)
20,O=C(O)C1C2C=CC(C2)C1C(=O)NCC1CCCO1 (stereo unspecified),2.4% (inactive)
21,COC(=O)c1c(-c2cccc(C)c2)csc1NC(=O)C1CCCCC1C(=O)O (stereo unspecified),68.9% (active)
22,CC1(C)CC(=O)C2=C(C1)Nc1[nH]n(-c3ccccc3)c(=O)c1C2c1ccc(F)cc1 (stereo unspecified),47.8% (inactive)
23,COc1ccc(OC)c(C2/C(=C(\O)c3ccc(F)cc3)C(=O)C(=O)N2CCCCCC(=O)O)c1 (stereo unspecified),84.5% (active)

row,SMILES,inhibition
1,CCCCCCc1cc2c3c(c(=O)oc2cc1OCC(=O)O)CCC3,74.7% (active)
2,COc1ccc(/C=C2/CCCC3=C2OC(N)=C(C#N)C3c2ccc(OC)c(OC)c2)cc1OC (stereo unspecified),inactive
3,COCCOC(=O)C1=C(C)NC2=C(C(=O)C(C(=O)OC)C(C)C2)C1c1ccc(N(C)C)cc1 (stereo unspecified),64% (inactive)
4,CCOc1ccc(CCNC(=O)c2cn(CC(C)C)c(=O)c3cc(OC)c(OC)cc23)cc1OCC,inactive
5,Cc1sc(NC(=O)C2CCCCC2C(=O)O)c(C(N)=O)c1-c1ccc(C(C)(C)C)cc1 (stereo unspecified),70.2% (active)
6,O=S(=O)(NC1CCCCCCC1)c1cccc2nsnc12,inactive
7,CCC(C)C(NC(=O)C(CC(=O)OCc1ccccc1)NC(=O)OC(C)(C)C)C(=O)NC(Cc1ccccc1)C(N)=O (stereo unspecified),inactive
8,COc1ccccc1-c1c(C(F)(F)F)oc2cc(OC(=O)C(C)C)ccc2c1=O,92% (active)
9,COC(=O)c1c(-c2ccc(C)c(C)c2)csc1NC(=O)C1CCCCC1C(=O)O (stereo unspecified),22.4% (inactive)
10,COc1ccc(C2C(C(=O)OC3CCCC3)=C(C)NC3=C2C(=O)CCC3)c(OC)c1OC (stereo unspecified),inactive
11,CC(=O)Oc1ccc2c(=O)c(Oc3cc(C)cc(C)c3)c(C(F)(F)F)oc2c1,9.4% (inactive)
12,Cc1cc(C)c(S(=O)(=O)NCC2CCC(C(=O)NCC3CCCO3)CC2)c(C)c1 (stereo unspecified),inactive
13,CCOc1cc(C2C3=C(CC(C)(C)CC3=O)OC3=C2C(=O)CC(C)(C)C3)ccc1OC(=O)c1cccc(OC)c1,inactive
14,CCCCCOC(=O)c1cccc(N2C(=O)C3C4CCC(C4)C3C2=O)c1 (stereo unspecified),inactive
15,CCCc1cc2c(=O)c(-c3cc4ccccc4o3)coc2cc1OC(C)=O,33.7% (inactive)
16,CCOC(=O)C(O)(c1ccc(N(CC)C(=O)c2cccc(F)c2)cc1)C(F)(F)F (stereo unspecified),27.9% (inactive)
17,CCCCN(C)Cc1c(O)ccc2c3c(c(=O)oc12)CCC3,9.8% (inactive)
18,COC(=O)c1c(-c2ccccc2)csc1NC(=O)C1CCCCC1C(=O)O (stereo unspecified),inactive
19,CC1(C)C2([N+](=O)[O-])CN3CC1([N+](=O)[O-])CN(C2)C3C(O)C(O)C(O)C(O)CO (stereo unspecified),inactive
20,CCOc1ccccc1C1C2=C(CC(C)(C)CC2=O)Nc2nc(C(F)(F)F)nn21 (stereo unspecified),14.1% (inactive)
21,C=C(C)Cn1c(SCC(=O)c2ccccc2)nc2c(c1=O)C1(CCCC1)Cc1ccccc1-2,inactive
22,COc1cc2c(C(=O)NCCc3ccc(Cl)cc3)cn(CC(C)C)c(=O)c2cc1OC,inactive
23,CCCc1cc2c(=O)c(-c3nc(C)cs3)c(C)oc2cc1OC(C)=O,72.7% (active)

row,SMILES,inhibition
1,COC(=O)CC/C(O)=C1\C(=O)CC(C)(C)CC1=NCCc1ccc(OC)c(OC)c1,3.2% (inactive)
2,COC(=O)C1C(=O)C2=C(CC1C)NC(C)=C(C(=O)OCCOC(C)C)C2c1ccc(F)cc1 (stereo unspecified),14.3% (inactive)
3,CCOC(=O)c1c(NC(=O)C2CCCCC2C(=O)O)sc2c1CCC(C(C)(C)C)C2 (stereo unspecified),71.7% (active)
4,CCOc1cc2oc(C(F)(F)F)c(Oc3ccccc3)c(=O)c2cc1CC,27.9% (inactive)
5,CCOc1cc(C2C(C(=O)OC3CCCC3)=C(C)NC3=C2C(=O)C(C(=O)OC)C(C)C3)ccc1O (stereo unspecified),15.5% (inactive)
6,CCN(Cc1ccccc1)Cc1c(O)ccc2c(=O)c(Oc3ccc(OC)cc3)c(C(F)(F)F)oc12,inactive
7,CC(C)C(C(=O)O)N1C(=O)/C(=C/c2ccccn2)SC1=S (stereo unspecified),90.2% (active)
8,CC1=C(C)CS(=Nc2ccccc2[N+](=O)[O-])N(S(=O)(=O)c2ccccc2)C1 (stereo unspecified),inactive
9,COc1cccc(C(C2C(=O)CC(C)(C)CC2=O)C2C(=O)CC(C)(C)CC2=O)c1,53.4% (inactive)
10,COc1ccc(C2/C(=C(/O)c3ccc(Cl)cc3)C(=O)C(=O)N2CC(C)C)c(OC)c1 (stereo unspecified),31.1% (inactive)
11,CCN(C(=O)c1ccc(F)cc1)c1ccc(C(O)(C(=O)OC)C(F)(F)F)cc1 (stereo unspecified),inactive
12,COc1ccc(C2/C(=C(/O)c3ccc(C)cc3)C(=O)C(=O)N2CC(C)C)c(OC)c1 (stereo unspecified),52.9% (inactive)
13,CCOc1cc2c(C(=O)O)cn(CC(C)C)c(=O)c2cc1OCC,70% (active)
14,CCCN(CCC)Cc1c(O)ccc2c(=O)c(Oc3cc(C)cc(C)c3)c(C(F)(F)F)oc12,17.9% (inactive)
15,CCOc1ccc(C2C3=C(CC(C)(C)CC3=O)Nc3[nH]n(-c4ccccc4)c(=O)c32)cc1 (stereo unspecified),76% (active)
16,CCN(CC)CCOC(=O)NCC1CC(C(C)=O)C1(C)C (stereo unspecified),8.3% (inactive)
17,CCCCNC(=O)c1cn(CC(C)C)c(=O)c2c1c1ccccc1n2C,inactive
18,O=c1oc2cc(O)ccc2c2c1CCCC2,inactive
19,N#CC1=C(SCC(=O)Nc2ccc(F)cc2)NC(=O)C(C#N)C12CCCCC2 (stereo unspecified),15.5% (inactive)
20,CCCc1cc(=O)oc2cc(OCC(=O)OCC)cc(OCC(=O)OCC)c12,inactive
21,CC1(C)CC(=O)C(C(c2cccc(OCc3ccccc3)c2)C2C(=O)CC(C)(C)CC2=O)C(=O)C1,91.9% (active)
22,CCCc1cc2c(=O)c(-c3nc4ccccc4s3)c(C)oc2cc1OC(C)=O,inactive
23,COc1ccccc1C1/C(=C(\O)c2ccc(F)cc2)C(=O)C(=O)N1CCCCCC(=O)O (stereo unspecified),11.2% (inactive)

row,SMILES,inhibition
1,CCCc1cc(=O)oc2cc(OC(C)=O)cc(OC(C)=O)c12,77.3% (active)
2,CCc1cc2c(=O)c(Oc3ccccc3)c(C(F)(F)F)oc2cc1OC(C)=O,121% (active)
3,CCOC(=O)C1=C(C)NC2=C(C(=O)C(C(=O)OC)C(C)C2)C1c1ccc(N(C)C)cc1 (stereo unspecified),10% (inactive)
4,O=S(=O)(NC1CCCC1)c1cccc2nsnc12,inactive
5,CCCOCCOC(=O)C1=C(C)NC2=C(C(=O)C(C(=O)OC)C(C)C2)C1c1cccc(OC)c1 (stereo unspecified),37.6% (inactive)
6,O=C1c2cccc3cccc(c23)C(=O)N1CC1CCN(C(=O)C23CC4CC(CC(C4)C2)C3)CC1,inactive
7,COCCOC(=O)C1=C(C)NC2=C(C(=O)C(C(=O)OC)C(C)C2)C1c1ccc(OC)cc1 (stereo unspecified),16.7% (inactive)
8,CCOc1cc2c(C(=O)N3CCN(c4ccccn4)CC3)cn(CC(C)C)c(=O)c2cc1OCC,3.9% (inactive)
9,COc1c(OC(C)=O)ccc(C2Nc3ccc4ccccc4c3C3=C2C(=O)CC(C)(C)C3)c1[N+](=O)[O-] (stereo unspecified),inactive
10,Cc1sc2ncn(CC(=O)NCc3cccnc3)c(=O)c2c1S(=O)(=O)N1CCC(C)CC1,inactive
11,CNC(=O)C1CCC(CNS(=O)(=O)c2ccc(NC(C)=O)cc2)CC1 (stereo unspecified),inactive
12,O=C(NC1(C(F)(F)F)C(=O)Nc2c1c(=O)[nH]c(=O)n2-c1ccc(F)cc1)c1ccccc1Cl (stereo unspecified),11% (inactive)
13,CCOC(=O)c1c(NC(=O)C2C3CCC(C3)C2C(=O)O)sc(C)c1-c1ccc(C(C)(C)C)cc1 (stereo unspecified),63.6% (inactive)
14,CCOC(=O)C1CCC(CN(Cc2ccccc2C)S(=O)(=O)c2cccc(C(F)(F)F)c2)CC1 (stereo unspecified),inactive
15,CCOc1ccccc1C(=O)NC1(C(F)(F)F)C(=O)Nc2c1c(=O)[nH]c(=O)n2-c1ccccc1 (stereo unspecified),63.1% (inactive)
16,CC(C)c1ccc(C2C3=C(CC(C)(C)CC3=O)Nc3[nH]n(-c4ccccc4)c(=O)c32)cc1 (stereo unspecified),57% (inactive)
17,COC(=O)c1c(-c2ccc(F)cc2)csc1NC(=O)C1CCCCC1C(=O)O (stereo unspecified),72.4% (active)
18,COc1ccc2nc(NC(=O)C(NS(=O)(=O)c3ccc4c(c3)CCN4C(C)=O)C(C)C)sc2c1 (stereo unspecified),inactive
19,COc1ccc(C2C(C(=O)OC3CCCCC3)=C(C)NC3=C2C(=O)CC(c2ccc(Cl)cc2)C3)cc1OC (stereo unspecified),77.5% (active)
20,COc1cc(C2C(C(=O)OC3CCCCCC3)=C(C)NC3=C2C(=O)CCC3)cc([N+](=O)[O-])c1O (stereo unspecified),69.7% (active)
21,CCCCc1cc(=O)oc2cc(OCC(=O)OCC)c(Cl)cc12,inactive
22,N#CC1=C(SCC(=O)Nc2ccc(Br)cc2)NC(=O)C(C#N)C12CCCCC2 (stereo unspecified),79.2% (active)

# Reference: PubChem BioAssay AID362 (NMMLSC, 2006)
